The test deals with Drosophila S2 cl14 SmoIP sensor cells. The test can be described thus: normalized SmoIP GFP fluorescence (untreated unstimulated = 0%, untreated Hh-stimulated = 100%); higher = more Smo activation sensor fluorescence. The settings on record: compound concentration: 2 uM, 24 h.
Where [1] appears, read: stimulation: Hh conditioned medium (+Hh).
Setting [2] is: stimulation: mock conditioned medium (-Hh).

Where a name gives a salt, the structure may show the parent alone.
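Also: flow cytometry read-out as median GFP intensity of gated cells, compounds added 30 min before Hh-conditioned or mock medium, mock-treated cells serving as unstimulated baseline.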

Take `O=c1ncn2nc(Sc3ccc(F)cc3F)ccc2c1-c1c(Cl)cccc1Cl`: the “normalized SmoIP GFP fluorescence” value under setting [1] amounted to 79.3% and the “normalized SmoIP GFP fluorescence” value under setting [2] was -2.64%.
For `CCN1CCN(c2ccc(Nc3cc(N(C)C(=O)Nc4c(Cl)c(OC)cc(OC)c4Cl)ncn3)cc2)CC1`, in that order: 111% and -12.7%.
For `CC#CCn1c(N2CCC[C@@H](N)C2)nc2c1c(=O)n(Cc1nc(C)c3ccccc3n1)c(=O)n2C` [linagliptin-bi-1356], in that order: 118% and -0.264%.
The like results for `CC(C)(C#N)c1ccc(N2C(=O)OCc3cnc4ccc(-c5cnc6ccccc6c5)cc4c32)cc1` were, in that order, 148% and 28.4%.
Consider `Cc1ccc(NCCCc2ccccc2)c(N)c1`, for which the “normalized SmoIP GFP fluorescence” value under setting [1] amounted to 224% and the “normalized SmoIP GFP fluorescence” value under setting [2] turned out to be 40.1%.
As to `Oc1cccc(-c2nc(N3CCOCC3)c3oc4ncccc4c3n2)c1`, the “normalized SmoIP GFP fluorescence” value runs as follows: under setting [1], 85.1%; under setting [2], 4.26%.
The like results for `CN(C)CCC=C1c2ccccc2CCc2ccccc21` [amitriptyline-hydrochloride] were, in that order, 104% and -3.27%.
For `COc1ccc(COc2cc3oc(=O)c4cc(C(C)O)ccc4c3cc2OC)cc1` (stereo not drawn) [Palomid-529-P529], in that order: 134% and -15.8%.
The like results for `Cc1c(C(=O)Nc2ccc(N3C[C@@H](C)O[C@@H](C)C3)nc2)cccc1-c1ccc(OC(F)(F)F)cc1` were, in that order, 114% and -12.2%.
Consider `COc1cc2ncnc(Nc3cccc(Cl)c3)c2cc1OC` [ag-1478-tyrphostin-ag-1478], for which the “normalized SmoIP GFP fluorescence” value was 157% under setting [1] and -12.9% under setting [2].
The like results for `CC(C)n1nc(-c2cc3cc(O)ccc3[nH]2)c2c(N)ncnc21` were, in that order, 117% and -12.7%.
The like results for `COc1ccccc1OCCNCC(O)COc1cccc2[nH]c3ccccc3c12` (stereo not drawn) [carvedilol] were, in that order, 118% and -7.78%.
In the case of `Cc1ccccc1C(C(=O)NC1CCCCC1)N(C(=O)Cn1ccnc1C)c1cccc(F)c1` (stereo not drawn), the “normalized SmoIP GFP fluorescence” value under setting [1] was determined as 111% and the “normalized SmoIP GFP fluorescence” value under setting [2] is -1.97%.
For the compound `CCOc1ccc(NC(C)=O)cc1` [phenacetin], the “normalized SmoIP GFP fluorescence” value reads like this: under setting [1], 131%; under setting [2], 9.08%.
On to `O=c1n(CCCN2CCN(c3cccc(Cl)c3)CC2)nc2ccccn12` [trazodone-hydrochloride-desyrel], for which the “normalized SmoIP GFP fluorescence” value reads like this: under setting [1], 172%; under setting [2], -8.23%.
For `COc1ccc(-c2cc3c(C)nc(N)nc3n([C@H]3CC[C@H](OCCO)CC3)c2=O)cn1`, in that order: 87.2% and -29.5%.
The like results for `O=C(CSc1nc2c(c(=O)n1-c1ccccc1)SCC2)Nc1ccc(-c2ccccc2)cn1` were, in that order, 110% and -3.16%.
The like results for `c1ccc2c(Oc3nc(Nc4ccc(N5CCOCC5)cc4)c4ncn(C5CCCCC5)c4n3)cccc2c1` [purmorphamine] were, in that order, 107% and -1.23%.
As to `C[C@H](Cc1cc2c(c(C(N)=O)c1)N(CCCO)CC2)NCCOc1ccccc1OCC(F)(F)F` [Silodosin(Rapaflo)], the “normalized SmoIP GFP fluorescence” value is 83.5% under setting [1] and -7.81% under setting [2].
The like results for `COc1cc(Br)c(Nc2nc(-c3c(C)nc4ncccn34)cs2)c(Br)c1` were, in that order, 110% and 5.12%.
As to `CO[C@@H](C(=O)N1Cc2[nH]nc(NC(=O)c3ccc(N4CCN(C)CC4)cc3)c2C1)c1ccccc1`, the “normalized SmoIP GFP fluorescence” value by setting is: under setting [1], 122%; under setting [2], 12.4%.
The like results for `O=C(c1cncc(Br)c1)N1CCC(N2CCCC2)CC1` were, in that order, 98.8% and 1.35%.
The like results for `OCCOCCN1CCN(C2=Nc3ccccc3Sc3ccccc32)CC1` [Quetiapine-fumarate(Seroquel)] were, in that order, 106% and -9.58%.
For `C=CC(=O)Nc1cc2c(Nc3ccc(F)c(Cl)c3)ncnc2cc1OCCCN1CCOCC1` [CI-1033(Canertinib)], in that order: 109% and 13.8%.
With `Cc1ccc(S(=O)(=O)OCC(=O)Nc2ccc(C(=O)O)c(O)c2)cc1`, the “normalized SmoIP GFP fluorescence” value by setting is: under setting [1], 112%; under setting [2], -9.58%.
For `CCC(C)(Oc1ccc(C2(c3ccc(OC(C)(CC)C(=O)O)cc3)CCCCC2)cc1)C(=O)O` (stereo not drawn) [clinofibrate], in that order: 131% and -14.5%.
Take `CNCc1cc(-c2ccccc2F)n(S(=O)(=O)c2cccnc2)c1`: the “normalized SmoIP GFP fluorescence” value by setting is: under setting [1], 126%; under setting [2], -15.1%.
The like results for `CC1(C)CCC(CN2CCN(c3ccc(C(=O)NS(=O)(=O)c4ccc(NCC5CCOCC5)c([N+](=O)[O-])c4)c(Oc4cnc5[nH]ccc5c4)c3)CC2)=C(c2ccc(Cl)cc2)C1` were, in that order, 104% and -2.82%.
The like results for `O=C1NCCc2[nH]c(-c3ccncc3)cc21` were, in that order, 164% and -0.477%.
As to `CN1CCC(CNc2ccc3ncc(-c4cccc(OC(F)(F)F)c4)n3n2)CC1`, the “normalized SmoIP GFP fluorescence” value under setting [1] came out at 122% and the “normalized SmoIP GFP fluorescence” value under setting [2] came out at 5.38%.
On to `Cc1ccc(C(=O)Cn2c3c(sc2=N)CCCC3)cc1` [pifithrin-alpha], for which the “normalized SmoIP GFP fluorescence” value runs as follows: under setting [1], 98.6%; under setting [2], -1%.
Consider `Cc1cccc(-c2[nH]c(C(C)(C)C)nc2-c2ccc3nccnc3c2)n1`, for which the “normalized SmoIP GFP fluorescence” value is, setting by setting: under setting [1], 102%; under setting [2], -5.22%.
The like results for `Cc1cc(Cl)ccc1OCCCC(=O)NO` [Droxinostat] were, in that order, 95.2% and -5.76%.
For `CCC(=O)Nc1cccc(Oc2nc(Nc3ccc(N4CCN(C)CC4)cc3OC)ncc2Cl)c1`, in that order: 73.7% and -6.51%.

The values are drawn from the supplement of paper PMC5662767.
